Results published in PubChem BioAssay AID1159580 (chemical genetic matrix, 2015).
“And” between values parts separate entries of the source, which are not always exact repeats. Equal values may be shown once. Out of some 5,500 compounds screened, about 2,000 (36%) were called active. Not shown: some 18% with an inconclusive outcome. No stated cut-off is given here; in the data, active means normalized growth mostly below about 0.91 (no sharp cut-off); inconclusive means no clear call, values can overlap the other calls; inactive means mostly above about 0.92. The list shows a part of the results.

Assay: chemical genetic growth profiling, strain panel (AID 1159580);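 further: tested at 20 µM; growth read once vehicle control cultures reached saturation at 30 °C; 1 = growth at the plate median or of vehicle wells; lower values mean less growth of the strain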
Details: S. cerevisiae deletion strains, growth OD

Measured: normalized growth

CN1Cc2c(N)cccc2C(c2ccccc2)C1 (centres undefined)
inactive: locus YAL013W, strain DEP1, hits give low values 1.01 | locus YAL021C, strain ccr4, hits give low values 0.991 | locus YAL026C, strain drs2, hits give low values 0.997 | locus YAL030W, strain snc1, hits give low values 0.996 | locus YAL040C, strain CLN3, hits give low values 0.991 | locus YBL061C, strain skt5, hits give low values 1.01 | locus YBR009C, strain hhf1, hits give low values 1.02 | locus YBR021W, strain FUR4, hits give low values 1.01 | locus YBR023C, strain chs3, hits give low values 1.02 | locus YBR171W, strain sec66, hits give low values 1.02 | locus YBR229C, strain ROT2, hits give low values 1.01 | locus YBR231C, strain swc5, hits give low values 1 | locus YBR279W, strain paf1, hits give low values 1.03 | locus YCL011C, strain gbp2, hits give low values 1 | locus YCL016C, strain dcc1, hits give low values 0.997 | locus YCL029C, strain bik1, hits give low values 1 | locus YCL061C, strain MRC1 (second series), hits give low values 0.989 | locus YCL069W, strain vba3, hits give low values 1.01 | locus YCR088W, strain abp1, hits give low values 1.01 | locus YDL005C, strain med2, hits give low values 1 | locus YDL035C, strain GPR1, hits give low values 1.02 | locus YDL040C, strain nat1, hits give low values 1.01 | locus YDL074C, strain BRE1, hits give low values 0.993 | locus YDL101C, strain DUN1, hits give low values 1.01 | locus YDL134C, strain PPH21, hits give low values 1.01 | locus YDL185W, strain tfp1, hits give low values 1.01 | locus YDL192W, strain arf1, hits give low values 1.02 | locus YDR001C, strain nth1, hits give low values 1.01 | locus YDR069C, strain doa4, hits give low values 1.02 | locus YDR101C, strain arx1, hits give low values 1.01 | locus YDR137W, strain rgp1, hits give low values 1.01 | locus YDR150W, strain NUM1, hits give low values 1 | locus YDR159W, strain sac3, hits give low values 1 | locus YDR162C, strain NBP2, hits give low values 1.02 | locus YDR195W, strain ref2 1.02 | locus YDR297W, strain sur2, hits give low values 1.01 | locus YDR318W, strain mcm21, hits give low values 1.02 | locus YDR334W, strain swr1, hits give low values 1.01 | locus YDR335W, strain msn5, hits give low values 1.02 | locus YDR363W, strain ESC2, hits give low values 0.963 | locus YDR388W, hits give low values 1.02 | locus YDR392W, strain spt3, hits give low values 0.938 | locus YDR502C, strain sam2, hits give low values 1.01 | locus YEL003W, strain gim4, hits give low values 1.01 | locus YEL037C, strain rad23, hits give low values 1.01 | locus YEL061C, strain CIN8 (second series), hits give low values 1 | locus YEL061C, strain CIN8, hits give low values 1 | locus YER002W, strain NOP16, hits give low values 1.01 | locus YER015W, strain faa2, hits give low values 1.02 | locus YER016W, strain bim1, hits give low values 1.01 | locus YER110C, hits give low values 1.02 | locus YER111C, strain swi4, hits give low values 1.01 | locus YER155C, strain BEM2 (second series), hits give low values 1.01 | locus YER155C, strain BEM2, hits give low values 1.01 | locus YER167W, strain BCK2, hits give low values 1.02 | locus YFR010W, strain ubp6, hits give low values 1.03 | locus YGL078C, strain dbp3, hits give low values 1 | locus YGL086W, strain mad1, hits give low values 0.999 | locus YGL167C, strain pmr1, hits give low values 1.01 | locus YGL173C, strain kem1, hits give low values 1.02 | locus YGL227W, strain vid30, hits give low values 1.01 | locus YGL240W, strain doc1, hits give low values 1.02 | locus YGL248W, strain PDE1, hits give low values 0.991 | locus YGL253W, strain hxk2, hits give low values 1 | locus YGR078C, strain PAC10, hits give low values 0.991 | locus YGR135W, strain pre9, hits give low values 1.04 | locus YGR229C, strain SMI1, hits give low values 1.02 | locus YGR252W, strain gcn5, hits give low values 1 | locus YHR013C, strain ard1, hits give low values 0.995 | locus YHR027C, strain rpn1, hits give low values 1.02 | locus YHR030C, strain SLT2, hits give low values 1.01 and 1.07 | locus YHR079C, strain IRE1 (second series), hits give low values 1.01 | locus YHR079C, strain IRE1, hits give low values 0.985 | locus YHR094C, strain hxt1, hits give low values 1.02 | locus YHR129C, strain ARP1, hits give low values 1.01 | locus YHR142W, strain chs7, hits give low values 1.01 | locus YHR200W, strain rpn10, hits give low values 1.02 | locus YIL066C, strain RNR3, hits give low values 1 | locus YIL073C, strain SPO22, hits give low values 1.08 | locus YIL125W, strain kgd1, hits give low values 1.01 | locus YIR030C, strain dcg1, hits give low values 1.01 | locus YJL092W, strain hpr5, hits give low values 1.01 | locus YJL095W, strain BCK1 (second series), hits give low values 1.01 | locus YJL095W, strain BCK1, hits give low values 0.983 and 0.981 | locus YJL115W, strain asf1, hits give low values 1.02 | locus YJL129C, strain trk1, hits give low values 1 | locus YJL134W, strain LCB3, hits give low values 1.01 | locus YJL154C, strain vps35, hits give low values 1.01 | locus YJL164C, strain tpk1, hits give low values 0.981 | locus YJL166W, strain qcr8, hits give low values 1.01 | locus YJL168C, strain set2, hits give low values 1.01 | locus YJL187C, strain SWE1 (second series), hits give low values 0.983 | locus YJR043C, strain POL32, hits give low values 0.973 | locus YJR066W, strain TOR1, hits give low values 0.933
